This note sets out measurements from PubChem BioAssay (NCATS).

“And” between values parts separate entries of the source, which are not always exact repeats. Equal entries are not always repeated. Inconclusive results are not listed. The source made the active and inactive calls. Unless noted, the call rests on the fitted dose curve; in most records, active means well fitted curve in the direction sought with a large enough effect; inconclusive means small, poorly fitted or top-dose-only effect, or another doubt; inactive means no such curve, though single readings can be large; an effect the other way counts as inactive or inconclusive.

The target in assay [1] is Flap endonuclease 1 (Homo sapiens) (UniProt P39748). Nature of the assay: qHTS Validation Assay for the Inhibitors of Human Flap endonuclease 1 (FEN1) (AID 488816). Further: on the % scale 0 is the no-effect control and ±100 the full control effect. The method in brief:
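Readings taken at 0 and 15 min after starting the reaction with 50 nM (final) substrate supplied the signal. Compounds had first sat with 10 nM FEN1 reagent for 15 min at room temperature. Values come from Hill-equation concentration-response fits.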
On the technique in general: In qHTS, concentration-response curves come from the screen itself.

For assay [2], the target named is M-phase phosphoprotein 8 (Homo sapiens) (UniProt Q99549). The assay can be described thus: qHTS Validation Assay for Inhibitors for MPP8 Chromodomain Interactions with Methylated Histone Tails (AID 488949). Further: nearly all actives have a fitted effect of over 55% in size. Further: potency means the concentration at half of the fitted maximal effect. The gist of the method:
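MPP8 (50 nM) was pre-bound to 50 nM biotinylated H3(1-18)K9me3 peptide in PBS pH 7.4 with 0.01% Tween-20. Compounds were then added for 30 min at room temperature, and complex disruption was read by AlphaScreen with streptavidin donor and nickel-chelate acceptor beads.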

Assay [3] deals with Chromobox protein homolog 1 (Homo sapiens) (UniProt P83916). The assay can be described thus: qHTS Validation Assay for Inhibitors of HP1-beta Chromodomain Interactions with Methylated Histone Tails (AID 488953). Further: nearly all actives have a fitted effect of over 50% in size. Further: potency means the concentration at half of the fitted maximal effect. The method in brief: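 Measured as loss of AlphaScreen luminescence from streptavidin donor and nickel acceptor beads (10 ug/mL final) bridging HP1-beta and biotin-H3(1-18)K9me3, each 50 nM. Compounds met the preassembled complex for 30 min at RT.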
Chromobox protein homolog 1 (Homo sapiens), sequence (P83916 whole entry, looked up): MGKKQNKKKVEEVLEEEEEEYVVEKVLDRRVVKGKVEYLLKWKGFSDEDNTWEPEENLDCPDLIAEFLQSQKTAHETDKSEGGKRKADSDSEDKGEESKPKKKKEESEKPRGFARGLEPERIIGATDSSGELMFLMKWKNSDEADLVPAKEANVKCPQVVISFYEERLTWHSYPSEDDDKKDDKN

Assay [4] has as its target Transient receptor potential cation channel subfamily V member 1 (Homo sapiens) (UniProt Q8NER1). The assay can be described thus: HTS Assay for Compounds that Act as Enhancers of the Vanilloid Receptor 1 (AID 488979). Further: 0% is about no effect. The gist of the method: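 Calcium influx kinetics via Fluo-8 (480/520 nm) in TRPV1-expressing cells, 2000/well cultured overnight at 35.5C. Compound-alone read 3 min (agonist phase), followed by EC20 capsaicin challenge for 2 min (enhancer phase).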

In assay [5] the target is Thyrotropin receptor (Homo sapiens) (UniProt P16473). The assay can be described thus: qHTS Assay for Antagonists of the Thyroid Stimulating Hormone Receptor (AID 488980). Further: series mostly up to about 58 µM; 0% is about no effect. The method in brief:
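TSHR-transfected HEK293 cells (2000/well) in HEPES-buffered HBSS with 70 uM RO 20-1724 were stimulated with 4 nM TSH (EC80, final) in the presence of compound. cAMP was measured by HTRF competition after lysis and 30 min at RT.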

Assay [6] has as its target D(1A) dopamine receptor (Homo sapiens) (UniProt P21728). The assay can be described thus: HTS Assay for Allosteric Agonists of the Human D1 Dopamine Receptor: Primary Screen for Agonists (AID 488981). Further: 0% is about no effect. The gist of the method: (§1)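 Calcium flux in an inducible, force-coupled HEK293 Trex D1 line (overnight at 30 C): agonist mode is the 180 s kinetic read after compound; potentiator mode is the following 180 s read after dopamine at EC20.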

Assay [7] has the same target. The assay can be described thus: HTS Assay for Allosteric Agonists of the Human D1 Dopamine Receptor: Primary Screen for Potentiators (AID 488982). Further: 0% is about no effect. The method in brief: as §1
A short description of assay [8]: Validation screen for small molecules that induce genotoxicity in human embryonic kidney (HEK293T) cells expressing luciferase-tagged ELG1 (AID 493106). Further: potency means the concentration at half of the fitted maximal effect. The gist of the method: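 Reporter-gene quantitative HTS in HEK293T cells carrying luciferase-tagged ELG1, whose level climbs under genotoxic stress. Compound exposure lasts 16 hr at 37 °C before luciferase detection.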

Assay [9] concerns the target ATPase family AAA domain-containing protein 5 (Homo sapiens) (UniProt Q96QE3). Nature of the assay: Validation screen for small molecules that inhibit ELG1-dependent DNA repair in human embryonic kidney (HEK293T) cells expressing luciferase-tagged ELG1 (AID 493107).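 Further: cells co-treated with the DNA-damaging agent 5-fluorouridine alongside compound; series mostly up to about 46 µM; on the % scale 0 is the no-effect control and ±100 the full control effect; inhibitors lower the ELG1-luciferase luminescence signal; nearly all actives have a fitted effect of over 70% in size.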 The method in brief: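 Quantitative HTS in HEK293T cells carrying luciferase-tagged ELG1, stimulated with 5-fluorouridine alongside compound for 16 hr. Loss of luciferase signal marks inhibition of ELG1 response.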

The target of assay [10] is Thyrotropin-releasing hormone receptor (Homo sapiens) (UniProt P34981). Nature of the assay: qHTS for Small Molecule Agonists and Allosteric Enhancers of Human TRH Receptor: Validation Screen for Agonists (AID 493127;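 active means calcium activation more than 3 SD above the typical response in the agonist read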;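 further: intracellular calcium rise by fluo-8 fluorescence before TRH EC20 addition; 0% is about no effect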). The settings on record: TRH receptor agonist cell assay; at 2 µM; stronger effect = higher value. The gist of the method: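 Gq-coupled calcium mobilization in TRHR cells after compound addition, monitored kinetically with fluo-8 dye on an FDSS reader.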
Thyrotropin-releasing hormone receptor (Homo sapiens), sequence (P34981 whole entry, looked up): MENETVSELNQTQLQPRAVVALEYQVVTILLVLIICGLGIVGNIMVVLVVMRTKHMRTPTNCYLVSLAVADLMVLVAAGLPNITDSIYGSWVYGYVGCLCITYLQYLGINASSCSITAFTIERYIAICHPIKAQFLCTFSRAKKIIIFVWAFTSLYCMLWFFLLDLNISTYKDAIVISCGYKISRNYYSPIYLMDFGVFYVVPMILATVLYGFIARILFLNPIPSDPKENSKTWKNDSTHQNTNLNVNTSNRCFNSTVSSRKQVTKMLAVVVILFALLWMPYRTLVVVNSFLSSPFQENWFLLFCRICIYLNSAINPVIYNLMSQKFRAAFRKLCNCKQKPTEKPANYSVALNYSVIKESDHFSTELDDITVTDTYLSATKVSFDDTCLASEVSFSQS

Assay [11] is described as follows: Nrf2 qHTS screen for inhibitors: Validation (AID 493153; active means well fitted inhibition curve with a large enough effect in the main read-out, with a control signal flat, not every such curve was filed as active). To be noted: Potency: luciferase luminescence; viability change: measured here: cytotoxicity max response. The method in brief: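 Dose-response validation uses reporter A549 cells with firefly luciferase under an antioxidant response element. Compounds stay on cells 18-24 h at 37°C, and luminescence indicates Nrf2-driven transcription.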

The nature of assay [12]: qHTS for Inhibitors of Cell Surface uPA Generation: Validation Assay (AID 493164).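 Further: RAW 264.7 macrophage cells exposed to compound for 18 h; 0% is about no effect.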 The gist of the method: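 RAW 264.7, 4000 cells/well, o/n plating; cpd 7-pt 1:5 dilution 2.45 nM–38.3 uM final; 18 h, 37 C/5% CO2; ATP-Lite, 5 s luminescence exposure.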
Assay [13] in a line: Validation screen for small molecules that induce DNA re-replication in SW480 colon adenocarcinoma cells (AID 504364). Further: 0% is about no effect. The method in brief:
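Cells are treated 48 hr with test compound, stained 40 min with Hoechst at 37 C, and scanned for nuclear fluorescence; compounds inducing re-replication increase nuclei with elevated intensity.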

Assay [14] has as its target D(1A) dopamine receptor (Homo sapiens) (UniProt P21728). Nature of the assay: HTS Assay for Allosteric Agonists of the Human D1 Dopamine Receptor: Primary Screen for Antagonists (AID 488983).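 Further: calcium flux response to an EC80 dopamine challenge measured with no-wash dye; on the % scale 0 is the no-effect control and ±100 the full control effect; nearly all actives have a fitted effect of over 65% in size.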 The method in brief: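 Screening of inducible HEK293 T-REx D1 cells: compound first, EC80 dopamine 180 s later, each phase read kinetically for calcium over 180 s.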
Assay [15] concerns the target Galactokinase (Homo sapiens) (UniProt P51570). The assay can be described thus: qHTS Validation Assay for Inhibitors of Human Galactokinase (GALK) (AID 493189). Further: 0% is about no effect. The gist of the method: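 GALK (5 nM) with 35 uM ATP and 100 uM galactose in HEPES pH 8.0 with MgCl2, NaCl, DTT and BSA. Reaction ran 1 h at room temperature. Residual ATP read by Kinase-Glo Plus luminescence.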

The target of assay [16] is Methanococcus maripaludis chaperonin (MmCpn) (UniProt Q6LX38). Nature of the assay: High-Throughput Screening for Modulators of Cytosolic Chaperonin Activity: MmCpn Primary Screen (AID 488978).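 Further: 50 nM MmCpn enzyme hydrolysing 30 µM ATP at 37 °C; 0% is about no effect.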 The method in brief: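 MmCpn at 50 nM final was preincubated 5 min at RT with compound. ATP was then added at 30 uM final for 10 min at 37 C. ADP formed was detected by Transcreener HTRF (665/590 nm).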
Methanococcus maripaludis chaperonin (MmCpn), sequence (Q6LX38 1-543): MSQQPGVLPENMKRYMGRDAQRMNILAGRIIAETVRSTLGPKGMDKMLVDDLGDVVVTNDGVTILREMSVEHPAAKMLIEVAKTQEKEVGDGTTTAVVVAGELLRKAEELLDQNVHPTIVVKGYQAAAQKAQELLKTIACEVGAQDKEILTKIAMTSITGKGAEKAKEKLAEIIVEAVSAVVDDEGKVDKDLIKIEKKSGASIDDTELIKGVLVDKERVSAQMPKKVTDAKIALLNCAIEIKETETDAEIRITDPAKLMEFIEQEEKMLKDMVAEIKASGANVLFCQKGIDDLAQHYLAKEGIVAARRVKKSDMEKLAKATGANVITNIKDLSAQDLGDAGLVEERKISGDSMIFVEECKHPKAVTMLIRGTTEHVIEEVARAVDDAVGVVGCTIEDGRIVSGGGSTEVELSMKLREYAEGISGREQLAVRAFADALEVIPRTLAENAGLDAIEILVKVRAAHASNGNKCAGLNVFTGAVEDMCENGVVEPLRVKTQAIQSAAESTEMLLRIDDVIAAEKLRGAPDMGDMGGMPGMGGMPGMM

Flap endonuclease 1 (Homo sapiens), sequence (P39748 whole entry, looked up): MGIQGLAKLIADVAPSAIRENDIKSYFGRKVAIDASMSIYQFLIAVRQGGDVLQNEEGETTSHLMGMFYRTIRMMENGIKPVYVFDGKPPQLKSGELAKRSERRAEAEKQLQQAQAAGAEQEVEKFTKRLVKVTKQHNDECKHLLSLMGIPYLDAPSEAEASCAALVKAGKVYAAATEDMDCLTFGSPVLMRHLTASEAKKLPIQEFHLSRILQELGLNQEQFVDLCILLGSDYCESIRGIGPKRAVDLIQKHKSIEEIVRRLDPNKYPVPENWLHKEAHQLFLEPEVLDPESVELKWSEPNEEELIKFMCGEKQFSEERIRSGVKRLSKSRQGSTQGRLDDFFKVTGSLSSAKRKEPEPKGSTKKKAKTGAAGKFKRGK
Galactokinase (Homo sapiens), sequence (P51570 whole entry, looked up): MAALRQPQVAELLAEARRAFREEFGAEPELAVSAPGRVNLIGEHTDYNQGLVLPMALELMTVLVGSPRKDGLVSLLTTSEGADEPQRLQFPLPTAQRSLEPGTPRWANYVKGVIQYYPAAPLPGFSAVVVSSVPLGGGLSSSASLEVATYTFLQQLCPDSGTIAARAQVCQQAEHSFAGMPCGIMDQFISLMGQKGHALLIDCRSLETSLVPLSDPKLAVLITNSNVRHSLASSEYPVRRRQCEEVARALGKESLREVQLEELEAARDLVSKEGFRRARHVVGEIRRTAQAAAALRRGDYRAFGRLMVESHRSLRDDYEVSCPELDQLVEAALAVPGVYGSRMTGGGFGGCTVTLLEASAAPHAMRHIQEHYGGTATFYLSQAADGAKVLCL
Thyrotropin receptor (Homo sapiens), sequence (P16473 whole entry, looked up): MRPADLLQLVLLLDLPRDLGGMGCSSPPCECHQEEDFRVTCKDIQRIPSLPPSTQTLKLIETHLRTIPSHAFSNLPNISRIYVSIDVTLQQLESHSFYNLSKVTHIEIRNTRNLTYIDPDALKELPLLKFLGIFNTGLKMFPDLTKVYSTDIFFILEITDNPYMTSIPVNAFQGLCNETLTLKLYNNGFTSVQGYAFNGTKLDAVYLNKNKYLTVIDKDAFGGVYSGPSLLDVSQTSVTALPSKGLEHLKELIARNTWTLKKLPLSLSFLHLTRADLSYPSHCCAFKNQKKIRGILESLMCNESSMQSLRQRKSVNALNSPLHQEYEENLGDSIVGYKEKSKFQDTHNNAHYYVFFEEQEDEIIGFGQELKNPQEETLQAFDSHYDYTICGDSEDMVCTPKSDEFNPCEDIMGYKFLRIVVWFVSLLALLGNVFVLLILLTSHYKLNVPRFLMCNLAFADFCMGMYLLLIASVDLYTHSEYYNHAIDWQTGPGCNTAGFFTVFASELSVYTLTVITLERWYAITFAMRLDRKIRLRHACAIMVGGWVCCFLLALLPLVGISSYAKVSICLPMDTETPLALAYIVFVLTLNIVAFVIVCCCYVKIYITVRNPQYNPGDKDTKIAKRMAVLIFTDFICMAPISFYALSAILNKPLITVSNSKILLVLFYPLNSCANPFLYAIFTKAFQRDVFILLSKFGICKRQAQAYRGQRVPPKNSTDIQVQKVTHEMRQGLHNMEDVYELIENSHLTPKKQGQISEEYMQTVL
M-phase phosphoprotein 8 (Homo sapiens), sequence (Q99549 whole entry, looked up): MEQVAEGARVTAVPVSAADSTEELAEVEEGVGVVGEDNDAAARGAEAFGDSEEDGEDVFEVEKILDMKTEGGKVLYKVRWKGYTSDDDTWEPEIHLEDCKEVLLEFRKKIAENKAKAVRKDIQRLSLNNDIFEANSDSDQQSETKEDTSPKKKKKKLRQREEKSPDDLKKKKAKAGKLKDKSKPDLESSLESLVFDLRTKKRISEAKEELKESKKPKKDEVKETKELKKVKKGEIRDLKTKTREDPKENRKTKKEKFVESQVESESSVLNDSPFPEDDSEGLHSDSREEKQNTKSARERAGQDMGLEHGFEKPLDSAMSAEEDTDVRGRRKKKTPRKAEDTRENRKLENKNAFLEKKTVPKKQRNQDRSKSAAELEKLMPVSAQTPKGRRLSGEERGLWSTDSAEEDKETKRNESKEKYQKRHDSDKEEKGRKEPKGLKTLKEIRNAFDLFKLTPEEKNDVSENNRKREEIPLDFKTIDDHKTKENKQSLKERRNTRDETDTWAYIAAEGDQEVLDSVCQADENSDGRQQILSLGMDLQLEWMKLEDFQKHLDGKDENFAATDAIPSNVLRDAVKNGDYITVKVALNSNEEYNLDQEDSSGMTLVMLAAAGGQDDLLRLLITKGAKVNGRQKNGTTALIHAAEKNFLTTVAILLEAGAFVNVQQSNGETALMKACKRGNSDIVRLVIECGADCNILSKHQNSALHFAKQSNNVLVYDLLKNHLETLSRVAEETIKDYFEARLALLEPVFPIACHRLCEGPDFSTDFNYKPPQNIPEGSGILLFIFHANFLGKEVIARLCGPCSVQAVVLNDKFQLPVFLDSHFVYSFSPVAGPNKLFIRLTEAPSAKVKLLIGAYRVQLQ
Transient receptor potential cation channel subfamily V member 1 (Homo sapiens), sequence (Q8NER1 whole entry, looked up): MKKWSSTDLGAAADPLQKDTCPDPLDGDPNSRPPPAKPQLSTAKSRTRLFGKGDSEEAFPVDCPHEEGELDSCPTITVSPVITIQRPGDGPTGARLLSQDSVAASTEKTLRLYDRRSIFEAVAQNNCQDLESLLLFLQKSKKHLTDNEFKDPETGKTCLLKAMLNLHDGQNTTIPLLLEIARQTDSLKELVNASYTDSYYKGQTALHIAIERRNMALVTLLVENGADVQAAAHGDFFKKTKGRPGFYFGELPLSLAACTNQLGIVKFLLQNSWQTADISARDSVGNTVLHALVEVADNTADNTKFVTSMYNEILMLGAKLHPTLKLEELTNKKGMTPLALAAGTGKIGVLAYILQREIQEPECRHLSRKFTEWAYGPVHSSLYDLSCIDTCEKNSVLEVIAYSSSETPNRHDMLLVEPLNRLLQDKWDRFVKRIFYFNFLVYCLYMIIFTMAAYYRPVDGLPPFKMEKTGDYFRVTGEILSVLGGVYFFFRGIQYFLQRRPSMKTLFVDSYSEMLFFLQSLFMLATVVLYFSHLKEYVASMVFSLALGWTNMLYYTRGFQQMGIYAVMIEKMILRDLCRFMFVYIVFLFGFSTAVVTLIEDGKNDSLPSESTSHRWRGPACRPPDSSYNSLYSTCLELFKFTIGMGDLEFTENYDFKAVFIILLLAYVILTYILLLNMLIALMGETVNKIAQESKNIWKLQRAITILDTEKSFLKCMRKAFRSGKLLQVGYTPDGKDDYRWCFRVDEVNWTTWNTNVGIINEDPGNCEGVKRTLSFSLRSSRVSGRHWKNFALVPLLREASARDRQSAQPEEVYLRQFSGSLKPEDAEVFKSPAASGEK
D(1A) dopamine receptor (Homo sapiens), sequence (P21728 whole entry, looked up): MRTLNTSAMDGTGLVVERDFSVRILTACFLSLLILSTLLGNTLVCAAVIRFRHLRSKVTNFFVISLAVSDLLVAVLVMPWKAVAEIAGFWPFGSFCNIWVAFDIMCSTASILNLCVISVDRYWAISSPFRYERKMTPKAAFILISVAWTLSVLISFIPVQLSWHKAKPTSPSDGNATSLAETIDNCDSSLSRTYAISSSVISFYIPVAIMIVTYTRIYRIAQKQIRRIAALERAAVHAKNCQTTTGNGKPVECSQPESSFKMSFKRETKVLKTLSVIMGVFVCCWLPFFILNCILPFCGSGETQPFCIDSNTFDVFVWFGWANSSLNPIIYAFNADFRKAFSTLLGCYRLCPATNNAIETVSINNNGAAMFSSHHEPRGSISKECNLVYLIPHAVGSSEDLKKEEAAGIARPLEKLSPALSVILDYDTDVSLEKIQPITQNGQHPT

Turning to `CN1CCc2cc(O)c(O)cc2C(c2ccccc2)C1` (configuration not stated), the Potency entry in assay [1], in assay [2], in [3], in [6], in [7] and in assay [8] was “inactive” each time. The Potency entry in assay [9], in [11] and in assay [13] was “inactive” each time. The result in assay [4], in assay [5] and in assay [12] was inactive. In addition, the activation in assay [10] was -0.188% (inactive). In addition, in assay [11], the viability change is -7.53%.
For `NO`, the Potency entry in [1], in assay [2], in assay [6], in assay [14], in assay [8] and in assay [15] was “inactive” throughout. Besides, in [13], the Potency result was “inactive”. Further, the outcome in assay [4], in assay [5] and in [12] was inactive.
In the case of `CN(C)c1ccc(/C=C2\C(=O)Nc3ccccc32)cc1`, the Potency entry in [1], in assay [6], in assay [7], in [14] and in [13] was “inactive” throughout. Further, the Potency in [2] was 28.2 µM (active) and 10.6 µM (active); in assay [3], 28.2 µM (active); in assay [8], 1.83 µM (active). For the same compound, the outcome in assay [16], in [4], in assay [5] and in assay [12] was inactive. Also, the activation in assay [10] is -8.75% (inactive).
In the case of `COc1cc(OC)c(/C=C2/C(=O)Nc3ccccc32)c(OC)c1`, the Potency entry in [1], in assay [6], in assay [7], in assay [14] and in assay [15] was “inactive” in each case. Further, the outcome in [4] and in [5] was inactive. Also, in assay [10], the activation is 1.38% (inactive).
Take `CC(C)(C)NCC(O)COc1nsnc1N1CCOCC1` (configuration not stated): the Potency entry in [2] and in [13] was “inactive” in each case. Further, the outcome in [4] was inactive.
Take `N#C/C(=C\c1ccc(O)c(O)c1)C(=O)NCCCc1ccccc1`: the Potency result in assay [1], in assay [6], in [7], in [8], in assay [11] and in [15] was “inactive” in each case. The Potency in assay [2] is 7.08 µM (active) and 8.44 µM (active); in assay [3], 5.62 µM (active). Moreover, the compound was called inactive in [16], in [4], in assay [5] and in assay [12]. In addition, in assay [10], the activation is 0.625% (inactive). Moreover, the viability change in assay [11] is -10.3%.
